Source: PubChem BioAssay
Rows were chosen to be rich in hits. Some 9.4% of all compounds tested hit in one or more screens of this group.
ELG1 genotoxic: induces genotoxicity in HEK293T cells with luciferase-tagged ELG1; Potency, µM (series often up to 46 µM), for inactives: at the top dose activity change, positive = activation, hits mostly activators; 1.3% of 330,000 active; HEK293T ELG1-luciferase reporter, luminescence, 16 h; further: % of control where 0% means no effect; nearly all actives have a fitted effect of over 60% in size
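Luminescence read-out: rising ELG1-luciferase signal, reflecting elevated ELG1 protein under genetic stress, flags genotoxic compounds. Cells were treated for 16 hr at 37 °C before ONE-Glo detection.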
FLuc counter: inhibits or activates purified firefly luciferase, miR-21 counter-screen | Potency, µM (titrated, usually from 57.5 µM), inactives show top-dose activity change, negative = inhibition, hits mostly inhibitors | AID 588342 | 6.9% of 360,000 active | purified FLuc, Km substrates, luminescence inhibition;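 further: plate controls were vehicle for no effect and reference inhibitor for full effect; nearly all actives have a fitted effect of over 55% in size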
Target sequence (P08659 whole entry, looked up): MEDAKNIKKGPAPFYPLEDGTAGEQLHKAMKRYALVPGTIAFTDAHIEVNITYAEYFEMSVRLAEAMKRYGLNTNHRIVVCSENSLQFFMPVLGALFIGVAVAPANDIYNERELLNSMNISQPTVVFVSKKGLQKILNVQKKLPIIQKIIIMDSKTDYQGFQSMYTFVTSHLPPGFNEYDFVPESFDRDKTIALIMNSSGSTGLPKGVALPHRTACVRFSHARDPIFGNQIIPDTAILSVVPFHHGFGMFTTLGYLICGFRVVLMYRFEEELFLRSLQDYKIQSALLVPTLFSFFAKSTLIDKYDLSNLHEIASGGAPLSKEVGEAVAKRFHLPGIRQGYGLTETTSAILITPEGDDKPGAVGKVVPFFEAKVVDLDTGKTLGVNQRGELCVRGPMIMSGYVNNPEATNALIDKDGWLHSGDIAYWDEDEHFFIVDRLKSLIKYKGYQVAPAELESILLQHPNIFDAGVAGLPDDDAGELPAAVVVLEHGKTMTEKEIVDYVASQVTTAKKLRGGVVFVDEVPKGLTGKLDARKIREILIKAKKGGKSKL
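Purified P. pyralis luciferase, 10 nM final, with Km-level 10 uM D-luciferin and 10 uM ATP in 50 mM Tris acetate pH 7.5, 10 mM Mg acetate, 0.01% Tween-20, 0.05% BSA; 6-point qHTS titration about 60 µM downward; luminescence read.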
Rab9 prom act: Rab9 promoter activation | Huh7 Rab9 promoter-luciferase reporter, luminescence, 24 h | Potency, µM (doses to about 9.22 µM), inactives show at the highest dose activation, negative = inhibition, most hits filed as activators | 2.8% of 320,000 active | AID 485297; further: % of control where 0% means no effect; nearly all actives have a fitted effect of over 60% in size
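Quantitative HTS format; Huh7 Rab9-luciferase reporter cells (1500/well) receive compound 2 h post-plating, incubate 24 h at 37 °C, then get luciferase reagent for 10 min before luminescence reading.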
ELG1 repair inh: ELG1-dependent DNA repair inhibition. Potency, µM (highest dose often 46.1 µM), for inactives: at the top dose activity change, negative = inhibition, usual class: inhibitors. 2.3% of 330,000 active. HEK293T ELG1-luciferase reporter, luminescence, 16 h; DNA damage induced by 5-fluorouridine; further: on the % scale 0 is the no-effect control and ±100 the full control effect; nearly all actives have a fitted effect of over 55% in size
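HEK293T cells expressing luciferase-tagged ELG1 (2,000/well) received 5-Fluorouridine plus compound or DMSO for 16 hr at 37 °C. Luciferase was read by ONE-Glo luminescence after 30 min at room temperature.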
SMN2 splice enh: enhancers of SMN2 splice variant expression; 2.8% of 210,000 active; Potency, µM (doses to about 46.1 µM), without a hit: at the highest dose activity change, positive = activation, actives largely listed as activators; HEK293 SMN2-luciferase splicing reporter, luminescence, 30-36 h; further: % of control where 0% means no effect; nearly all actives have a fitted effect of over 55% in size
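HEK293 cells carry an SMN2 […]–luciferase reporter in which exon 7 inclusion puts luciferase in frame. Cells were plated 10-12 h before compound addition, then incubated 30-36 h at 37C. ONE-Glo luminescence was read; sodium butyrate at 4.5 mM final served as control.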
NPC1 promoter act: activates the NPC1 promoter; AID 485313; 2.4% of 320,000 active; Huh7 NPC1 promoter luciferase reporter, 24 h; Potency, µM (top dose mostly 9.22 µM), inactives show at the top dose activation, usual class: activators; further: % of control where 0% means no effect; nearly all actives have a fitted effect of over 60% in size
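Stable NPC1-promoter luciferase Huh7 line; cpd (DMSO) 24 h, 37 °C, 5% CO2; Amplite luciferase reagent 10 min RT; luminescence readout. qHTS format.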
Numbers without * were called inactive; ? = inconclusive; / = no result given. The call rests on the fitted dose curve; in most records, active means well fitted curve in the direction sought with a large enough effect; inconclusive means small, poorly fitted or top-dose-only effect, or another doubt; inactive means no such curve, though single readings can be large; an effect the other way counts as inactive or inconclusive. Potency means the concentration at half of the fitted maximal effect.

SMILES	ELG1 genotoxic	FLuc counter	Rab9 prom act	ELG1 repair inh	SMN2 splice enh	NPC1 promoter act
COc1ccccc1/C=C/C=N/NC(=O)c1cc(-c2ccco2)[nH]n1	-5%	17µM*	0%	-26%	/	-3%
Oc1ccc(N=Nc2n[nH]c(-c3ccc(Cl)cc3)n2)cc1	3%	12µM*	1%	?	20µM*	5%
Cc1nn2c(NCc3ccccn3)c3c(nc2c1-c1ccccc1)CCC3	-16%	-10%	-30%	10µM*	/	-39%
CCC(C)c1ccc(NC(=O)Nc2cccnc2)cc1 (centres undefined)	?	1.7µM*	4.5µM*	?	/	1.8µM*
Cc1cccc(/C=N\N=C\c2cccc(C)c2)c1	16%	8.5µM*	25%	?	/	?
CC(C)N1C(=O)C(O)(c2c[nH]c3ccccc23)c2ccccc21 (centres undefined)	/	-6%	/	/	-17%	/
COc1cc(CNc2ccc(CNc3ncn[nH]3)cc2)cc(Cl)c1OCc1ccccc1	-1%	0%	19%	?	/	12%
COc1ccc(NC(=O)/C(C#N)=C/c2ccc(-c3ccc(Cl)c(C(=O)O)c3)o2)cc1	?	0.48µM*	3.5µM*	?	/	?
Cc1cccc(NC(=O)/C(C#N)=C/c2ccccc2O)n1	16µM*	0.6µM*	4µM*	?	/	3.5µM*
O=C(/C=C/c1ccccc1)c1ccc(O)cc1	/	/	/	/	-4%	/
CCN1CCN(c2nc(-c3ccccn3)nc3ccccc23)CC1	-8%	0%	1%	?	?	0%
COc1ccc(C(=O)N2CCN(Cc3ccccc3)CC2)cc1[N+](=O)[O-]	-7%	1%	-4%	?	/	0%
Cc1cccc(-n2ncc3c(N4CCCc5ccccc54)ncnc32)c1	2.3µM*	5.4µM*	2µM*	?	13µM*	2.8µM*
CSc1ccc(Cl)c(C(=O)Nc2cc(S(=O)(=O)N3CCOCC3)ccc2N2CCOCC2)c1	-3%	/	/	18µM*	/	/
CC(C)NC(=O)c1ccccc1NC(=O)/C=C/c1cccc([N+](=O)[O-])c1	-9%	1%	4%	?	-35%	-12%
CCN1C(=O)c2ccccc2Sc2ccc(NC(=O)c3ccc(C)c(F)c3)cc21	/	-11%	/	/	/	/
CCN(CC(=O)Nc1ccc2c(c1)OCCO2)C(=O)COc1ccc(C)cc1	1%	-12%	0%	-5%	/	0%
Cc1ccc(/C=N/N2CCN(c3ccccc3)CC2)cc1	?	-19%	3.5µM*	?	?	?
CSc1nnc(-c2cc3c(s2)-c2ccccc2CC3)o1	?	4.8µM*	?	?	18µM*	12%
O=C(COc1ccc2ccccc2c1Br)Nc1ncn[nH]1	?	13µM*	13%	?	-1%	6%
CC1=NN(C(N)=S)C(=O)C1N=Nc1ccc(Br)cc1 (centres undefined)	9.2µM*	6µM*	3.5µM*	?	/	2.2µM*
C=CCc1c(C)nc(-c2ccccc2)nc1N/N=C(\C)c1ccc(N)cc1	-1%	12µM*	-17%	-5%	-29%	-5%
Cc1ccc(-c2onc(C)c2C)cc1S(=O)(=O)NCc1ccco1	/	0%	/	/	/	/
CC(C)COc1ccc(/C(=N/O)c2ccccc2)cc1	?	17µM*	22%	?	-14%	20%
O=C(Nc1cccc(F)c1)c1ccc2ncsc2c1	16%	13µM*	3.5µM*	?	/	2.2µM*
SMILES	ELG1 genotoxic	FLuc counter	Rab9 prom act	ELG1 repair inh	SMN2 splice enh	NPC1 promoter act
CCc1ccccc1NC(=O)c1noc2c1CC(C(C)(C)C)CC2 (centres undefined)	/	-6%	/	/	-20%	/
N/C(=N\OC(=O)c1cccs1)c1cccnc1	?	8.5µM*	0%	?	/	1%
CCOC(=O)Cn1c(=O)oc2cc(S(=O)(=O)N3CCC(C(=O)OCC)CC3)ccc21	/	-1%	/	/	-1%	/
COc1ccc(COCC(O)CN2CCC(CN3C(=O)c4cccc5cccc(c45)C3=O)CC2)cc1OC (centres undefined)	-4%	2%	-5%	?	-37%	-1%
O=C(N/N=C/c1ccc(F)cc1)c1sccc1OCc1ccc(F)cc1	12%	9.5µM*	-8%	13%	4%	-18%
Oc1c(Br)cc(/C=N/Nc2nncc3ccccc23)cc1Br	12%	9.5µM*	29%	?	/	?
COc1ccc(N2C(=O)C(Cl)=C(Nc3ccccc3O)C2=O)cc1	13%	?	6%	?	-30%	3%
Cc1cccn2c(=O)c(C(=O)NCCc3ccccc3)cnc12	/	4.8µM*	/	/	/	/
O=C(CSc1ccc(Cl)cc1)Nc1cccc(-c2nnc(-c3ccco3)o2)c1	15%	0%	?	?	?	?
Cc1csc2ncc(C(=O)NCc3ccco3)c(=O)n12	3%	-1%	2%	-2%	-1%	2%
CCCC(=O)NC(c1ccccc1OC)c1ccc2cccnc2c1O (centres undefined)	-6%	2%	-49%	4.1µM*	/	-18%
COc1ccc2nc(Cl)c(/C=N/Nc3ccccn3)cc2c1	?	0.54µM*	?	?	?	28%
CCOc1ccccc1C(=O)NN1C(=O)C2CCCCC2C1=O (centres undefined)	2%	0%	0%	-11%	-4%	-2%
CC(C)(C)c1ccc(NC(=O)CSc2nnc3scc(-c4ccccc4)n23)cc1	/	-16%	/	/	-3%	/
COc1cc(-c2ccc3oc(-c4ccsc4)cc(=O)c3c2)cc(OC)c1OC	-8%	/	/	16µM*	/	/
COc1ccccc1-n1cnnc1SCC(=O)c1cc(C)n(Cc2cccs2)c1C	14%	19µM*	13%	10%	1%	16%
Cc1cc(C)c2c(N)c(C(=O)NCC3CCCCC3)sc2n1	11µM*	24µM*	?	?	11µM*	?
C#CCOc1nc2c(c(=O)n(C)c(=O)n2C)n1Cc1ccccc1	-4%	0%	-3%	18µM*	/	-2%
O=C1/C(=C/c2cccs2)COc2ccccc21	?	1.3µM*	15%	?	-2%	-2%
Cc1ccc(NS(=O)(=O)c2cnc(N)nc2)c(C)c1	/	-2%	/	/	/	/
Cc1nc(-c2ccc(Cl)cc2)sc1C1(C)CC(c2ccc([N+](=O)[O-])cc2)=NO1 (centres undefined)	5%	-18%	2%	10%	/	5%
COC(=O)c1ccc(Oc2nc(Nc3ccc(C)c(C)c3)nc(N(C)C)n2)cc1	-16%	?	-1%	21µM*	-7%	-5%
Cc1ccc(CNC(=O)CCN2C(=O)C(C)Oc3ccc(C)cc32)cc1 (centres undefined)	/	-7%	/	/	-9%	/
